PubChem BioAssay (NCATS)
Inconclusive results are not listed. The source made the active and inactive calls. Unless noted, calls come from the whole dose curve.

Tests used:
[1] = qHTS for Inhibitors of the Functional Ribonucleoprotein Complex (vRNP) of Lassa (LASV) Arenavirus: LASV Primary Screen - GLuc reporter signal (AID 1347082; calls by dose curve; tested in HEK293 reporter line; note: nearly all actives have a fitted effect of over 60% in size); conditions: LASV minigenome vRNP, Gaussia luciferase reporter; series mostly up to 57.5 µM
[2] = qHTS for Inhibitors of the Functional Ribonucleoprotein Complex (vRNP) of Lassa (LASV) Arenavirus: Viability assay - alamar blue signal for LASV Primary Screen (AID 1347083; calls by dose curve; tested in HEK293 reporter line; note: nearly all actives have a fitted effect of over 80% in size); conditions: cell viability, alamar blue fluorescence (LASV minigenome counter-screen); series mostly up to 57.5 µM
[3] = qHTS for Inhibitors of the Functional Ribonucleoprotein Complex (vRNP) of Lymphocytic Choriomeningitis Arenaviruses (LCMV): Viability assay - alamar blue signal for LCMV Primary Screen (AID 1347085; calls by dose curve; tested in HEK293 reporter line; note: nearly all actives have a fitted effect of over 80% in size); conditions: alamar blue viability counter-screen, LCMV vRNP screen cells; series mostly up to 57.5 µM
[4] = target: Nucleoprotein (Lymphocytic choriomeningitis virus (strain Armstrong)) (UniProt P09992); test: qHTS for Inhibitors of the Functional Ribonucleoprotein Complex (vRNP) of Lymphocytic Choriomeningitis Arenaviruses (LCMV): LCMV Primary Screen - GLuc reporter signal (AID 1347086); conditions: LCMV minigenome vRNP cell assay, Gaussia luciferase reporter; series mostly up to 57.5 µM; note: nearly all actives have a fitted effect of over 70% in size
Sequence of Nucleoprotein (Lymphocytic choriomeningitis virus (strain Armstrong)) (P09992 whole entry, looked up): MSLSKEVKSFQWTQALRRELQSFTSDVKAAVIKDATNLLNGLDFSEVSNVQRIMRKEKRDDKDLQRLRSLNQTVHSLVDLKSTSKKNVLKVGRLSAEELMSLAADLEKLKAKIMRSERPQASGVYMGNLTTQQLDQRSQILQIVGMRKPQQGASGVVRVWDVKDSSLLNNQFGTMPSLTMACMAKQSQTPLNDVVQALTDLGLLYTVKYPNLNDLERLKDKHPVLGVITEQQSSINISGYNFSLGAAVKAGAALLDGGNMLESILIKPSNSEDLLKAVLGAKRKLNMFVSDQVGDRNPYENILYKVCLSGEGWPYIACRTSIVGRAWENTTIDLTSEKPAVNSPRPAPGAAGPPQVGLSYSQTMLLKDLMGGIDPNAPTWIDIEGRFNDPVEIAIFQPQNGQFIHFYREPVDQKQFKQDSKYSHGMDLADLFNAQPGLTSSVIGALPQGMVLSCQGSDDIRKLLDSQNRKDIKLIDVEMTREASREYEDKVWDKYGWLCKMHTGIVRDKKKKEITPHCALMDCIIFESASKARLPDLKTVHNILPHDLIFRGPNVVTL

Measured: Potency

CC(C)NCC(O)c1ccc(O)c(O)c1 (stereo unspecified)
inactive: all assays above

Cc1cn([C@H]2C=C[C@@H](CO)O2)c(=O)[nH]c1=O
inactive: all assays above

Fc1ccc([C@@H]2CCNC[C@H]2COc2ccc3c(c2)OCO3)cc1
inactive: all assays above

CCCN[C@H]1CCc2nc(N)sc2C1
inactive: all assays above

Cc1ccc2c(n1)Oc1ccc(C(C)C(=O)OCC(=O)N(C)C)cc1C2 (stereo unspecified)
inactive: all assays above

N[C@@H]1CONC1=O
inactive: all assays above

COc1cc(NC(C)CCCN)c2ncccc2c1 (stereo unspecified)
inactive: all assays above

Nc1cc(-c2ccncc2)c[nH]c1=O
inactive: all assays above

CCCCc1nc(Cl)c(CO)n1Cc1ccc(-c2ccccc2-c2nn[nH]n2)cc1
inactive: all assays above

Cc1cc2c(s1)Nc1ccccc1N=C2N1CCN(C)CC1
inactive: all assays above

O=C(OC1C[C@H]2CC[C@@H](C1)[N+]21CCCC1)C(O)(c1ccccc1)c1ccccc1 (stereo partly specified)
inactive: all assays above

CO/N=C(\C(=O)N[C@@H]1C(=O)N2C(C(=O)O)=C(CSc3nc(=O)c(O)nn3C)CS[C@H]12)c1csc(N)n1
inactive: all assays above

CNCCc1ccccn1
inactive: all assays above

CCC1(c2ccccc2)C(=O)NCNC1=O
inactive: all assays above

CCOC(=O)[C@H](CCc1ccccc1)N[C@@H](C)C(=O)N1[C@H](C(=O)O)C[C@@H]2CCC[C@@H]21
inactive: all assays above

CCOC(=O)C1=C(C)NC(C)=C(C(=O)OC)C1c1cccc(Cl)c1Cl (stereo unspecified)
inactive: all assays above

Nc1ccc(O)c(C(=O)O)c1
inactive: all assays above

CN(C/C=C/C#CC(C)(C)C)Cc1cccc2ccccc12
inactive: all assays above

CC(CN(C)C)CN1c2ccccc2CCc2ccccc21 (stereo unspecified)
inactive: all assays above

O=C(O)c1ccc(-n2nc(-c3ccccc3O)nc2-c2ccccc2O)cc1
inactive: all assays above

CO[C@H]1C=CO[C@@]2(C)Oc3c(C)c(O)c4c(O)c(c(/C=N/N5CCN(C)CC5)c(O)c4c3C2=O)NC(=O)/C(C)=C\C=C[C@H](C)[C@H](O)[C@@H](C)[C@@H](O)[C@@H](C)[C@H](OC(C)=O)[C@@H]1C
inactive: all assays above

CN1CCN(CCCN2c3ccccc3Sc3ccc(C(F)(F)F)cc32)CC1
inactive: all assays above

Cc1nc2n(c(=O)c1CCN1CCC(c3noc4cc(F)ccc34)CC1)CCCC2
inactive: all assays above

C=C(c1ccc(C(=O)O)cc1)c1cc2c(cc1C)C(C)(C)CCC2(C)C
inactive: all assays above

O=C1CCc2ccc(OCCCCN3CCN(c4cccc(Cl)c4Cl)CC3)cc2N1
inactive: all assays above

CCN(CC)CCOC(=O)C1(C2CCCCC2)CCCCC1
inactive: all assays above

O=c1c(O)c(-c2ccc(O)c(O)c2)oc2cc(O)cc(O)c12
inactive: all assays above

COc1cc2nc(N3CCN(C(=O)C4CCCO4)CC3)nc(N)c2cc1OC (stereo unspecified)
inactive: all assays above

COC(=O)CCc1ccc(OCC(O)CNC(C)C)cc1 (stereo unspecified)
inactive: all assays above

CC(C)(C)NC(=O)[C@@H]1CN(Cc2cccnc2)CCN1C[C@@H](O)C[C@@H](Cc1ccccc1)C(=O)N[C@H]1c2ccccc2C[C@H]1O
inactive: all assays above

CCCc1cc(=O)[nH]c(=S)[nH]1
inactive: all assays above

Cc1cc(C)cc(OCC2CNC(=O)O2)c1 (stereo unspecified)
inactive: all assays above

CC(=O)CCCCn1c(=O)c2c(ncn2C)n(C)c1=O
inactive: all assays above

COC(=O)[C@@H]1CC2=CC(=O)CC[C@]2(C)[C@@]23O[C@@H]2C[C@@]2(C)[C@@H](CC[C@@]24CCC(=O)O4)[C@H]13
inactive: all assays above
